Where “and” joins values, the source holds several entries; their conditions need not be identical. Equal entries are not always repeated. Calls of active or inactive are those of the source.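 How the source made its calls, unless noted: active means inhibition at or above 50% relative to wild type and mutant plate controls; inactive means inhibition below 50%.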
Experiments:
[1] = inhibitors of TNFa-induced NFkB p65 translocation, primary screen, imaging, HUVEC, MLSMR starter and 10KST1 sets (AID 438;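 active means inhibition above 20% together with a positive visual image hit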;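 further: compound added about 3h40 before a 20 min TNFalpha stimulation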;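 on inhibition: signal is the nuclear over cytoplasmic p65 intensity ratio per well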); conditions: HUVEC TNFa-induced p65 nuclear translocation; cell count: measured here: nuclei count (cytotoxicity indicator), at 2.08 µM; inhibition: at 2 µM, stronger effect = higher value, 0% TNFa-plus-vehicle, 100% no-TNFa wells
[2] = inhibitors of mutant huntingtin aggregation, primary screen, imaging, exon1htt(103Q)mCFP cells, high-content imaging (AID 483;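 active means visual image review flags a hit and inhibition of aggregation exceeds 20%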;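 further: compound exposure lasted 3 days before fixation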;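 on nuclei count: percent of the per-plate median nuclei count of sample wells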); conditions: exon1htt(103Q)mCFP cell line, aggregate imaging, at 2 µM; inhibition of aggregation: stronger effect = higher value; nuclei count: measured here: cell count, toxicity
[3] = inhibitors of E-selectin induction by TNFa, primary screen, imaging, HUVEC, immunofluorescence, MLSMR starter and 10KST1 sets (AID 487;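 active means visually confirmed hit in the image check and inhibition above 20%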;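 on inhibition: signal is fraction of cell area covered by stained E-selectin grains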;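 on nuclei count: 100% = median nuclei count of all wells on the same plate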); conditions: HUVEC TNFalpha-induced E-selectin immunofluorescence imaging, at 2 µM; inhibition: stronger effect = higher value; nuclei count: measured here: cell number, toxicity
[4] = DUSP6 inhibitors restoring Erk phosphorylation by chemical complementation, primary imaging in DUSP6-transfected HeLa (AID 609;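 active means compounds giving at least 50% inhibition in the cell-based MKP-3 phosphatase rescue imaging test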;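 on inhibition: phospho-Erk level distribution per well compared with pooled transfected vehicle control wells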); conditions: HeLa MKP-3 transfected, phospho-Erk imaging KS statistic, at 10 µM, cells stimulated with TPA for 15 min
[5] = target: Dual specificity protein phosphatase 6 (Homo sapiens) (UniProt Q16828); experiment: as above; conditions: HeLa MKP-3 transfected, phospho-Erk imaging KS statistic; at 10 µM; stronger effect = higher value; cells stimulated with TPA for 15 min
Dual specificity protein phosphatase 6 (Homo sapiens), sequence (Q16828 whole entry, looked up): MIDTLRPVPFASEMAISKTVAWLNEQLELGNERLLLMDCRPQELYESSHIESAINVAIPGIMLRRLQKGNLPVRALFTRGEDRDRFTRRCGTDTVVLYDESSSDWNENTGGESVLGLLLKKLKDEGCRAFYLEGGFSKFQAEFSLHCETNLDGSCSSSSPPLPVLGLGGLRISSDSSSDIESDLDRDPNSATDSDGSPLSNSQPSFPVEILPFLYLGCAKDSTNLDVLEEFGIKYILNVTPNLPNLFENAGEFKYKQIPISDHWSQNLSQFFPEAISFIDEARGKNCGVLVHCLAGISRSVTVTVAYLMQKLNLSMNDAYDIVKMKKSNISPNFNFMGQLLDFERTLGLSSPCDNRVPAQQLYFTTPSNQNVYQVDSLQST

[6] = target: Voltage-gated potassium channel subunit beta-2 (Rattus norvegicus) (UniProt P62483); experiment: KvBeta enzyme negative modulators, primary screen, biochemical, NADPH fluorescence (AID 622;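 active means fluorescence slope higher than the sample average by over 3 SD, cut at about -0.22 in these data, passing the limit was not always enough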;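 further: slope of raw intensity against log time taken from 70 to 1610 s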); conditions: recombinant KvBeta, 4-cyanobenzaldehyde reduction, at 10 µM, stronger effect = higher value
Voltage-gated potassium channel subunit beta-2 (Rattus norvegicus), sequence (P62483 whole entry, looked up): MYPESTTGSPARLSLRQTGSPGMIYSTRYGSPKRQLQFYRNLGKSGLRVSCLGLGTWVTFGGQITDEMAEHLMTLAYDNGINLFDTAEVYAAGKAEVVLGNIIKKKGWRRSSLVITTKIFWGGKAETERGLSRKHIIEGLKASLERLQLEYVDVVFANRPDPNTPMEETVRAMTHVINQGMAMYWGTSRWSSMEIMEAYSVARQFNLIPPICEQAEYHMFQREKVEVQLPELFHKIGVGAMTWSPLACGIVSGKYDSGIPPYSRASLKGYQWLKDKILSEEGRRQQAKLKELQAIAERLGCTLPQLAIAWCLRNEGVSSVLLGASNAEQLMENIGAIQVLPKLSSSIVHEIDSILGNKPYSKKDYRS

[7] = target: Voltage-gated potassium channel subunit beta-2 (Rattus norvegicus) (UniProt P62483); experiment: KvBeta positive modulators, primary screen, biochemical, NADPH fluorescence (AID 623;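 active means NADPH fluorescence slope more negative than the mean of all samples by about 3 SD, 99.7% confidence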;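 further: fluorescence intensity change per second fitted from 20 to 320 s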); conditions: Recombinant KvBeta, NADPH fluorescence decrease slope, 10 min; at 10 µM; stronger effect = lower value
[8] = target: Alpha-2C adrenergic receptor (Homo sapiens) (UniProt P18825); experiment: modulators of alpha2C/GIRK thallium flux, primary screen, cell-based, HEK293 alpha2C/GIRK1/2 (AID 624;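 active means fluorescence slope after compound addition differing from the mean of all screened samples at 99.7% confidence, in either direction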;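 further: slope of fluorescence ratio to pre-addition baseline per second over 15 to 24 s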); conditions: thallium flux BTC fluorescence, at 10 µM, actives lie on both sides
Alpha-2C adrenergic receptor (Homo sapiens), sequence (P18825 whole entry, looked up): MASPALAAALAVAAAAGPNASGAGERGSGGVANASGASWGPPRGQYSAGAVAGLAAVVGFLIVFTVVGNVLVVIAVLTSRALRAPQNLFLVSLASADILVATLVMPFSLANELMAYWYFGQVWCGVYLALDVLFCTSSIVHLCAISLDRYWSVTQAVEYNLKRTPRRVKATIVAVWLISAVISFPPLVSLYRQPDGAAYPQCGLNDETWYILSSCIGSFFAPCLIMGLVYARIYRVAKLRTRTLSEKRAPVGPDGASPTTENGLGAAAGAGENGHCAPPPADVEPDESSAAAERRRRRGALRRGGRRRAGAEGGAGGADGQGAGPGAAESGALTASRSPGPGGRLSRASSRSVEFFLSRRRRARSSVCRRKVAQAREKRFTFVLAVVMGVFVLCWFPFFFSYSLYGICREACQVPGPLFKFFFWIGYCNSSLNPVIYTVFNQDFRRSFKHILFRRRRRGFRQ

[9] = inhibitors of larval lipid processing in zebrafish, primary screen, whole organism, PED6 fluorescence, gall bladder and intestine (AID 686;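 active means a full or partial loss of lipid-probe fluorescence in the fish gall bladder, intestine or both, judged by eye; inactive means no fluorescence loss, or compound toxic to the fish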;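 further: larvae 5 to 7 days old with five fish per well; signal comes from phospholipase A2 cleavage of quenched PED6 carried via bile; overnight exposure to compound and PED6 before scoring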); conditions: Zebrafish larvae PED6 lipid processing, fluorescence scoring; screened at 20 µM (by protocol)
[10] = inhibitors of Chlamydomonas gravitaxis, primary screen, whole organism, Chlamydomonas reinhardtii, WT vs cilia-less mutant, absorbance, 96-well (AID 463189); conditions: OD600 absorbance, 2 days, at 10 µM, stronger effect = higher value;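 further: 0% = wild type cc124 cells in DMSO and 100% = ciliumless bld1 mutant cells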
[11] = inhibitors of Sendai virus-induced IRF3 signaling, primary screen, TLR/RLR signaling modifier project, cell-based, Sendai virus stimulus, luciferase, 10K MLSCN set (AID 602276;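 active means inhibition at or above 50% at 10 µM; inactive means inhibition below 50%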;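 further: firefly luciferase from ISG56 promoter only with Renilla not read in this screen; 0% = Sendai virus plus DMSO and 100% = medium plus DMSO without virus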); conditions: HEK293 RL24 IRF3 luciferase reporter, at 10 µM, stronger effect = higher value
[12] = inhibitors of poly I:C-induced TLR3 signaling, primary screen, cell-based, poly I:C stimulus, luciferase, 10K MLSCN set (AID 602277;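 active means inhibition of the reporter signal at or above 50%; inactive means inhibition below 50%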); conditions: HEK293-TLR3 RL24 IRF3 luciferase reporter, at 10 µM, stronger effect = higher value
[13] = measured here: cell density z-score
[14] = measured here: nuclear c-Myc green intensity z-score
[15] = measured here: nuclear pErk red intensity z-score, stronger effect = higher value

SMILES	cell count [1]	inhibition [1]	inhibition of aggregation [2]	nuclei count [2] [%]	inhibition [3]	nuclei count [3]	z-score [4, 13]	z-score [4, 14]	z-score [4, 15]	inhibition [5]	fluorescence slope [6]	NADPH fluorescence slope [7]	slope [8]	outcome [9]	inhibition [10]	inhibition [11]	inhibition [12]
Cc1nc(SC2C=CS(=O)(=O)C2)n[nH]1 (stereo not given)	427	-0.8% (inactive)	10.8% (inactive)	98.1	-43.2% (inactive)	139%	-0.37	0.156	1.24	-6.86% (inactive)	-0.482 (inactive)	-0.000222 (inactive)	0.00468 (inactive)	inactive	-12% (inactive)	14.6% (inactive)	18.4% (inactive)
O=C1CSC(=Nc2ccc(O)cc2)N1c1ccc(O)cc1	380	-9.5% (inactive)	3.6% (inactive)	95.8	-49.6% (inactive)	92.5%	1.48	1.47	-2.2	9.82% (inactive)	-0.463 (inactive)	-0.000339 (inactive)	0.00571 (inactive)	inactive	-9.81% (inactive)	17.9% (inactive)	25% (inactive)
NC(CO)C(=O)NNCc1ccc(O)c(O)c1O (stereo not given)	571	-9.9% (inactive)	-16.9% (inactive)	117	-52.2% (inactive)	124%	0.364	0.175	-0.65	3.45% (inactive)	-0.466 (inactive)	-6.2e-05 (inactive)	0.00539 (inactive)	inactive	-0.599% (inactive) and -9.6% (inactive)	8.18% (inactive)	29.4% (inactive)
O=C(NO)c1ccccc1O	594	1.9% (inactive)	-2.3% (inactive)	103	-35.8% (inactive)	102%	-0.325	-0.0884	-1.2	5.79% (inactive)	-0.458 (inactive)	-2.4e-05 (inactive)	0.00615 (inactive)	inactive	-11.3% (inactive)	5.89% (inactive)	19.5% (inactive)
CN1C(C(=O)Nc2ccccn2)=C(O)c2ccccc2S1(=O)=O	593 and 424	-2.6% (inactive) and -16.7% (inactive)	-13.6% (inactive)	111	-30.1% (inactive) and -244% (inactive)	112% and 218%	0.668 and -0.761	0.887 and -0.948	-0.364 and 0.452	11.3% (inactive) and 2.71% (inactive)	-0.457 (inactive) and -0.395 (inactive)	1.6e-05 (inactive) and -1.1e-05 (inactive)	0.00561 (inactive) and 0.00377 (inactive)	inactive	7.21% (inactive) and 26% (inactive) and -1.23% (inactive)	-0.169% (inactive)	-2.96% (inactive)
